PubChem BioAssay AID1159580 (chemical genetic matrix, 2015)
“And” between values parts separate entries of the source, which are not always exact repeats. Identical values can stand only once. Out of some 5,500 compounds screened, about 2,000 (36%) were called active. Inconclusive results (about 18%) are left out. No stated cut-off is given here; in the data, active means normalized growth mostly below about 0.91 (no sharp cut-off); inconclusive means no clear call, values can overlap the other calls; inactive means mostly above about 0.92. The list shows a part of the results.

Test: chemical genetic growth profiling, strain panel (AID 1159580);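 further: tested at 20 µM; growth read once vehicle control cultures reached saturation at 30 °C; 1 = growth at the plate median or of vehicle wells; lower values mean less growth of the strain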
Conditions: S. cerevisiae deletion strains, growth OD

Measured: normalized growth

CO[C@@H]1[C@@H](OC(N)=O)[C@@H](O)[C@H](Oc2ccc3c(O)c(NC(=O)c4ccc(O)c(CC=C(C)C)c4)c(=O)oc3c2C)OC1(C)C
inactive: locus YAL013W, strain DEP1, hits give low values 1.02 | locus YAL021C, strain ccr4, hits give low values 1.03 | locus YAL026C, strain drs2, hits give low values 1.02 | locus YAL030W, strain snc1, hits give low values 1.03 | locus YBL061C, strain skt5, hits give low values 1.02 | locus YBR009C, strain hhf1, hits give low values 1.02 | locus YBR021W, strain FUR4, hits give low values 1.04 | locus YBR023C, strain chs3, hits give low values 1.04 | locus YBR171W, strain sec66, hits give low values 1.06 | locus YBR229C, strain ROT2, hits give low values 1.01 | locus YBR231C, strain swc5, hits give low values 1.04 | locus YBR279W, strain paf1, hits give low values 1.05 | locus YCL011C, strain gbp2, hits give low values 1.03 | locus YCL016C, strain dcc1, hits give low values 1.04 | locus YCL029C, strain bik1, hits give low values 0.995 | locus YCL061C, strain MRC1, hits give low values 1.03 | locus YCL069W, strain vba3, hits give low values 1.03 | locus YCR088W, strain abp1, hits give low values 1.04 | locus YDL005C, strain med2, hits give low values 1.04 | locus YDL035C, strain GPR1, hits give low values 1.01 | locus YDL040C, strain nat1, hits give low values 1.03 | locus YDL074C, strain BRE1, hits give low values 0.955 | locus YDL101C, strain DUN1, hits give low values 1.02 | locus YDL134C, strain PPH21, hits give low values 1.01 | locus YDL185W, strain tfp1, hits give low values 0.945 | locus YDL192W, strain arf1, hits give low values 0.988 | locus YDR001C, strain nth1, hits give low values 1.03 | locus YDR069C, strain doa4, hits give low values 1.01 | locus YDR101C, strain arx1, hits give low values 1.01 | locus YDR137W, strain rgp1, hits give low values 0.998 | locus YDR150W, strain NUM1, hits give low values 1.02 | locus YDR159W, strain sac3, hits give low values 0.98 | locus YDR162C, strain NBP2, hits give low values 0.968 | locus YDR195W, strain ref2 1.04 | locus YDR297W, strain sur2, hits give low values 1.03 | locus YDR318W, strain mcm21, hits give low values 0.991 | locus YDR334W, strain swr1, hits give low values 1.03 | locus YDR335W, strain msn5, hits give low values 1.06 | locus YDR388W, hits give low values 0.991 | locus YDR392W, strain spt3, hits give low values 0.999 | locus YDR502C, strain sam2, hits give low values 0.999 | locus YEL003W, strain gim4, hits give low values 0.999 | locus YEL037C, strain rad23, hits give low values 1.04 | locus YEL061C, strain CIN8 (second series), hits give low values 1.02 | locus YEL061C, strain CIN8, hits give low values 0.992 | locus YER015W, strain faa2, hits give low values 1.04 | locus YER016W, strain bim1, hits give low values 1.03 | locus YER110C, hits give low values 0.985 | locus YER111C, strain swi4, hits give low values 1.03 | locus YER155C, strain BEM2 (second series), hits give low values 1.06 | locus YER155C, strain BEM2, hits give low values 1.04 | locus YER167W, strain BCK2, hits give low values 1.02 | locus YFR010W, strain ubp6, hits give low values 1.02 | locus YGL078C, strain dbp3, hits give low values 0.954 | locus YGL086W, strain mad1, hits give low values 1.02 | locus YGL167C, strain pmr1, hits give low values 1.02 | locus YGL173C, strain kem1, hits give low values 1.05 | locus YGL227W, strain vid30, hits give low values 1.03 | locus YGL240W, strain doc1, hits give low values 1.01 | locus YGL248W, strain PDE1, hits give low values 1.02 | locus YGL253W, strain hxk2, hits give low values 1 | locus YGR078C, strain PAC10, hits give low values 1.01 | locus YGR135W, strain pre9, hits give low values 0.993 | locus YGR229C, strain SMI1, hits give low values 1.01 | locus YGR252W, strain gcn5, hits give low values 1.16 | locus YHR013C, strain ard1, hits give low values 1.05 | locus YHR027C, strain rpn1, hits give low values 1.04 | locus YHR030C, strain SLT2, hits give low values 1.02 and 0.882 | locus YHR079C, strain IRE1 (second series), hits give low values 0.986 | locus YHR079C, strain IRE1, hits give low values 0.87 | locus YHR094C, strain hxt1, hits give low values 0.995 | locus YHR129C, strain ARP1, hits give low values 1 | locus YHR142W, strain chs7, hits give low values 1.01 | locus YHR200W, strain rpn10, hits give low values 0.989 | locus YIL066C, strain RNR3, hits give low values 1.01 | locus YIL073C, strain SPO22, hits give low values 0.71 | locus YIL125W, strain kgd1, hits give low values 0.964 | locus YIR030C, strain dcg1, hits give low values 0.992 | locus YJL092W, strain hpr5, hits give low values 1.03 | locus YJL095W, strain BCK1 (second series), hits give low values 1.04 | locus YJL095W, strain BCK1, hits give low values 1.04 and 0.919 | locus YJL115W, strain asf1, hits give low values 1.04 | locus YJL129C, strain trk1, hits give low values 0.971 | locus YJL134W, strain LCB3, hits give low values 1.01 | locus YJL154C, strain vps35, hits give low values 1.04 | locus YJL164C, strain tpk1, hits give low values 1.02 | locus YJL166W, strain qcr8, hits give low values 1.04 | locus YJL168C, strain set2, hits give low values 0.988 | locus YJL187C, strain SWE1 (second series), hits give low values 1.01 | locus YJL187C, strain SWE1, hits give low values 1.03
